Laboratory results as given in the supplement of paper PMC6555819.

Columns and labels:
Test in all cases: PBM binding z-score (relative to random genomic background probes); higher = stronger binding; sequences stand for … in GC…GCGATTGACAGCGTAGAATGAAGG
[1] = tested on: PPARg:RXRa DBDmut IVT, anti-RXR (DBD mutation: RXRa K156A/R161A, NR concentration 270 nM, RXRa partner concentration 90 nM)
Procedure, shortened: (§1)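 Ligand-free nuclear receptor dimers were bound for 1 h to custom Agilent 4×180K protein-binding microarrays. Detection used antibodies against each partner (one per run). Binding z-scores rest on regression-normalized fluorescence, with random background probes as the reference.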

[2] = tested on: PPARg:RXRa IVT, anti-PPARg (NR concentration 270 nM, RXRa partner concentration 90 nM)
Procedure, shortened: as §1

[3] = tested on: PPARg DBDmut IVT, anti-PPARg (DBD mutation: PPARg1 K132A/R137A, NR concentration 270 nM)
Procedure, shortened: as §1

[4] = tested on: PPARg homodimer (NR concentration 180 nM)
Procedure, shortened: as §1

[5] = tested on: PXR:RXRa (NR concentration 270 nM, RXRa partner concentration 90 nM)
Procedure, shortened: as §1

[6] = tested on: PXR homodimer (NR concentration 270 nM)
Procedure, shortened: as §1

[7] = tested on: RARa:RXR (NR concentration 270 nM, RXRa partner concentration 90 nM)
Procedure, shortened: as §1

[8] = tested on: RARa homodimer (NR concentration 270 nM)
Procedure, shortened: as §1

[9] = tested on: RARb:RXRa (NR concentration 270 nM, RXRa partner concentration 90 nM)
Procedure, shortened: as §1

[10] = tested on: RARb homodimer (NR concentration 270 nM)
Procedure, shortened: as §1

[11] = tested on: RARg:RXRa (NR concentration 270 nM, RXRa partner concentration 90 nM)
Procedure, shortened: as §1

[12] = tested on: RARg homodimer (NR concentration 270 nM)
Procedure, shortened: as §1

[13] = tested on: RXRa DBDmut IVT, anti-RXR (DBD mutation: RXRa K156A/R161A, NR concentration 90 nM)
Procedure, shortened: as §1

[14] = tested on: RXRa homodimer (NR concentration 180 nM)
Procedure, shortened: as §1

[15] = tested on: THRa:RXRa (NR concentration 90 nM, RXRa partner concentration 90 nM)
Procedure, shortened: as §1

[16] = tested on: THRa homodimer (NR concentration 90 nM)
Procedure, shortened: as §1

[17] = tested on: VDR homodimer (NR concentration 270 nM)
Procedure, shortened: as §1

[18] = tested on: VDR:RXRa (NR concentration 270 nM, RXRa partner concentration 90 nM)
Procedure, shortened: as §1

| Sequence | PBM binding z-score [1] | PBM binding z-score [2] | PBM binding z-score [3] | PBM binding z-score [4] | PBM binding z-score [5] | PBM binding z-score [6] | PBM binding z-score [7] | PBM binding z-score [8] | PBM binding z-score [9] | PBM binding z-score [10] | PBM binding z-score [11] | PBM binding z-score [12] | PBM binding z-score [13] | PBM binding z-score [14] | PBM binding z-score [15] | PBM binding z-score [16] | PBM binding z-score [17] | PBM binding z-score [18] |
| --- | --- | --- | --- | --- | --- | --- | --- | --- | --- | --- | --- | --- | --- | --- | --- | --- | --- | --- |
| ATATGTAGGTTAGGGTCAATCAGAAAGTAGGGAA | 6.1 | 6.62 | 1.96 | 2.82 | 3.61 | 1.38 | 4.43 | 1.88 | 3.59 | 3.59 | 4.12 | 3.71 | 1.23 | 5.05 | 3.83 | 2.6 | 2.43 |  |
| CGAACTAGTTCACCAGGACAGTGAAGAGGTTGGA | 1.56 | 1.11 | 0.126 | -0.235 | 0.423 | 0.241 | 0.0691 | -0.106 | 1.7 | 1.09 | 1.14 | 1.44 | 2.02 | 0.753 | 1.69 | 0.658 | 1.05 | 0.879 |
| AGATGTAGGTTAGGGTCATTCAGAAAGTAGGGAA | 5.84 | 6.36 | 2.37 | 3.93 | 4.39 | 3.03 | 5.13 | 3.23 | 3.39 | 3.52 | 3.98 | 3 | 2.56 | 4.81 | 3.92 | 3.4 | 4.44 |  |
| CGGACTAGGTCAAAGGACAGTGAAAGGCGACGTA | 7.7 | 7.9 | 0.294 | 1.67 | 1.11 | -0.218 | 2.41 | 0.208 | 3.69 | 2.91 | 3.97 | 4.51 | 1.33 | 3.02 | 2.57 | 0.589 | 0.288 |  |
| CGAACTAGGTCAAAGGACAGTTAAAGGCGACGTA | 7.76 | 8.44 | 1.12 | 2.07 | 1.32 | 0.165 | 2.42 | 0.332 | 4 | 3.01 | 4.13 | 4.51 | 1.67 | 3.1 | 2.49 | 0.41 | 0.768 | 1.52 |
| ATATGTTGGTTAGGGTCATTCAGAAAGTAGGGAA | 1.44 | 2.45 | 1.7 | 3.53 | 4.44 | 2.69 | 4.96 | 2.67 | 3.2 | 3.19 | 3.79 | 2.71 | 2.64 | 5.05 | 4.08 | 3.71 | 4.01 |  |
| CGAACTAGGTCAAAGGACAGTGAGAGGCGACGTA | 7.99 | 8.52 | 1.52 | 1.96 | 0.82 | -0.246 | 2.11 | 0.479 | 3.81 | 3.04 | 3.93 | 4.52 | 1.67 | 3.04 | 2.62 | 0.63 | 0.723 | 1.19 |
| CGAACTAGGTAACCAGGACAGTGAAGAGGTTGGA | 6.32 | 5.77 | -0.0996 | 0.22 | -0.312 | 0.0727 | -0.0151 | -0.648 | 0.0285 | 0.378 | 0.0852 | 0.279 | -0.359 | 0.345 | 1.37 | 0.609 | -0.193 | -0.0408 |
| ATATATAGGTTAGGGTCATTCAGAAAGTAGGGAA | 6.92 | 6.72 | 2.87 | 4.26 | 4.79 | 2.81 | 5.43 | 2.83 | 3.58 | 3.6 | 4.24 | 3.75 | 2.67 | 5.33 | 4.11 | 3.76 | 3.95 |  |
| ATATGTAGGTTAGGGTAATTCAGAAAGTAGGGAA | 6.57 | 6.48 | 2.48 | 2.03 | 0.958 | 1.34 | 1.34 | 1.87 | 1.33 | 1.35 | 1.05 | 0.966 | 0.835 | 1.16 | 1.72 | 1.34 | 1.11 |  |
| CGAACTAGGCCACCAGGACAGTGAAGAGGTTGGA | 6.89 | 6.5 | -0.0856 | -0.263 | -0.874 | -0.217 | -0.512 | -0.684 | 0.821 | 0.689 | 0.238 | 0.672 | -0.131 | -0.0253 | 0.954 | 0.3 | -0.183 | -0.817 |
| CGAATTAGGTCAAAGGACAGTGAAAGGCGACGTA | 8.15 | 7.88 | 2.44 | 2.21 | 1.46 | 0.358 | 2.87 | 0.296 | 4.18 | 3.18 | 4.17 | 4.47 | 1.73 | 3.37 | 3.09 | 1.4 | 0.401 | 1.65 |
| CGAACTAGGTCACAAGGACAGTGAAGAGGTTGGA | 8.39 | 9.03 | 1.5 | 3.52 | 1.25 | 0.516 | 2.14 | 0.713 | 4.09 | 3.36 | 4.24 | 4.8 | 1.32 | 3.1 | 3.33 | 1.7 | 0.816 |  |
| CGAACTAGGTCACTAGGACAGTGAAGAGGTTGGA | 7.81 | 8.81 | 2.32 | 1.48 | 0.625 | 0.00587 | 1.68 | 0.195 | 3.62 | 3.02 | 3.58 | 4.16 | 1.22 | 2.07 | 2.71 | 0.967 | 0.00359 |  |
